These results are taken from PubChem BioAssay (NCI).

This is part of a sample that, as a whole, favours compounds with a hit. Of some 83,000 tested, about 20% had one in any assay.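 In brief: 96-well plates, 48 h treatment, single concentration, percent growth endpoint.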 Values without a mark were called inactive. Activity calls are given as the source filed them. How the source made its calls: active means growth percent below 10; inactive means the rest.

This assay relates to HL-60(TB) leukemia. The assay is described as follows: NCI-60 one-dose screen, 48 h (100 = growth as untreated, 0 = no growth, -100 = all killed). The settings on record: 10 µM unless noted.
For the compound `CCOC(=O)NC(C)C`, the growth was 68%.
In the case of `COC(=O)[C@@H]1[C@H](O)[C@H](C)[C@H](O)[C@H](C)/C=C\C=C(C)C(=O)Nc2c(C)c(OC(C)=O)c3c(c2O)C(=O)C(C)=C2OCOC(=C23)C(C)=C[C@@](C)(O)[C@H](O)[C@@H](C)[C@H]1OC(C)=O` it was 119%.
As for `O=C(O)c1cc(I)ccc1O`, the growth was 103%.
With `CCC(c1cccc(Br)c1)C(C(=O)O)c1ccc(OC)cc1` (centres undefined) the figure was 96.2%; with `O=C1/C(=C/c2ccc(F)cc2)CN(C(=O)C(Cl)Cl)C/C1=C\c1ccc(F)cc1`, -34% (active).
For the compound `NC(=O)SCC(=O)Nc1ccc(S(N)(=O)=O)cc1`, the growth was 103%.
In the case of `COc1ccc(-n2c(SCc3cc(OC)c(OC)c(OC)c3)nc3ccc(C)cc3c2=O)cc1`, the growth was 31.1%.
As to `Nc1c(C(=O)Nc2cccc3ccncc23)sc2nc3c(cc12)C(=O)CCC3`, the growth was 14.7%.
With `COc1ccc(-c2nc3sccn3c2-c2ccnc(NCCCNS(=O)(=O)c3ccc4ccccc4c3)n2)cc1` the figure was 66.1%; with `COc1cc2cc(CN3CCN(c4nccc(-c5ccc6ccccc6c5)n4)CC3)c(=O)[nH]c2cc1OC`, 9.75% (active).
In the case of `O=C1CCn2c1c(O)c1ccccc1c2=O` it was 110%; in that of `COc1ccc(NC(=O)CSc2nnc(-c3cc(-c4ccc(S(N)(=O)=O)cc4)nc4ccccc34)n2-c2ccccc2)cc1`, 65.1%.
As for `CC1=NN(c2ccc(Cl)cc2)CC1(C)N=O` (centres undefined), the growth was 38.5%.
With `O=C(O)CNC(=O)CN1C(=O)c2ccccc2C1=O` the figure was 90.7%.
